Here are results for 101 compounds from PubChem BioAssay AID488837 (National Center for Advancing Translational Sciences (NCATS), 2010).

In all, about 330,000 compounds went through this assay and about 20 (0.006%) were called active. About 1% were inconclusive and are not listed. The call rests on the fitted dose curve; in most records, active means well fitted inhibition curve with a large enough effect; inconclusive means small, poorly fitted or top-dose-only effect, or effect the other way; inactive means flat fitted curve, though single readings scatter. Shown is part of a subset that was picked to be rich in actives.

Protein phosphatase EYA2 (Homo sapiens), sequence (O00167 whole entry, looked up, the tested form may be a part): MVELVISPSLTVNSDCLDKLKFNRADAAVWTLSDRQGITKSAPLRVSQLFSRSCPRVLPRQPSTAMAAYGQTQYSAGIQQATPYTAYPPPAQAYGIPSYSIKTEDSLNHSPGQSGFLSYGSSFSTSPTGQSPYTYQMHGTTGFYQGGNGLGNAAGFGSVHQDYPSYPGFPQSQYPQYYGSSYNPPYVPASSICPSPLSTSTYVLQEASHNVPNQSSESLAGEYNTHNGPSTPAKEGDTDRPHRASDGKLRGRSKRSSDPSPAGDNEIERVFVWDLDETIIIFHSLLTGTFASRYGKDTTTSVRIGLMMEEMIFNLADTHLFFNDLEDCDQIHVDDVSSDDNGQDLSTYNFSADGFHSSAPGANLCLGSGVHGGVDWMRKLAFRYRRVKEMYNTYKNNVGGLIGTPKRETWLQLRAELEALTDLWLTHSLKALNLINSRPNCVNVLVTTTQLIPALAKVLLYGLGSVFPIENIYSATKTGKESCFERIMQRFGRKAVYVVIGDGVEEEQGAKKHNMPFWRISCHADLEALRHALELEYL

This assay concerns the target Protein phosphatase EYA2 (Homo sapiens) (UniProt O00167). As to the kind of experiment: qHTS Assay for Inhibitors of the Phosphatase Activity of Eya2. The conditions noted are these: recombinant Eya2, OMFP fluorescence dephosphorylation (OMFP is methylfluorescein phosphate); series mostly up to 76.9 µM. An excerpt: The Eya family of proteins are essential co-activators of the Six1 transcription factor. Six1 is a developmental gene that is abnormally re-expressed in a large percentage of breast cancers. This over-expression plays a causal role in the initiation and metastatic development of breast cancers. The Eya family of proteins was also found to contain a unique HAD phosphatase domain with protein tyrosine phosphatase activity which can potentially play a role in Six1-mediated breast tumorigenesis. […] We have developed and optimized a 1536 well fluorescence-based HTS assay targeting the phosphatase activity of Eya2. Inhibitors found against Eya2 could serve as potential therapeutic tools to inhibit Six1-mediated breast tumorigenesis and to increase the efficiency of radiation and certain chemo therapy. These inhibitors could also be used as chemical probes to study the function of Eya2's phosphatase activity and its role in Six1-mediated breast tumorigenesis.
The Eya2 enzyme was kindly provided by the laboratory of Dr. Rui Zhao. The 3-O-methyl-fluorescein phosphate (OMFP) substrate and all buffer reagents were purchased from Sigma Aldrich. qHTS Assay Setup: 1. Buffer- 50 mM HEPES pH 7.5, 50 mM NaCl, 5 uM MgCl2, 0.05% BSA, 1 mM DTT. 2. OMFP Stock- 10 mM solution prepared in 100% DMSO and stored in single use aliquots at -20C. Assay Procedure- 1. Dispense 1.5 ul per well of Eya2 at 0.2 uM in black medium binding 1536 well Greiner plate 2. Transfer 23 nl of compound and control compound (EGTA) to plate 3. Incubate at ambient for 10 minutes 4. Dispense 1.5 ul per well of OMFP at 50 uM 5. Incubate at ambient for 10 minutes 6. Read on ViewLux using Excitation = 485 nm, Emission = 525 nm
In the case of `CCCc1nc(SCC(=O)Nc2ccccc2OC)c2c(=O)n(C)c(=O)n(C)c2n1`, the activity, negative = inhibition entry is “inactive”. As to `CCCCc1ccc(NC(=S)N2CCCC(CO)C2)cc1` (stereo unspecified), the activity, negative = inhibition result was “inactive”. `COc1ccc(CCNc2ncnc3c2nnn3Cc2ccccc2)cc1`: the activity, negative = inhibition entry was “inactive”. Regarding `CCc1cc(C(=O)OC)c(NC(=O)CC2Sc3ccc(C(F)(F)F)cc3NC2=O)s1` (stereo unspecified), the activity, negative = inhibition result was “inactive”.

For the compound `O=C1OCCN1C(=O)[C@H]1[C@H](c2ccc(F)cc2)C(c2ccccc2)=NN1c1ccc(Br)cc1`, the activity, negative = inhibition entry was “inactive”. In the case of `Cc1ccc2nc(NC(=O)CSc3nc(=O)n(CCCN(C)C)c4c3CCC4)sc2c1`, the activity, negative = inhibition result is “inactive”. As to `O=C(NCc1ccccc1Cl)C(=O)NCC1CCCN1S(=O)(=O)c1cccs1` (stereo unspecified), the activity, negative = inhibition result is “inactive”. As to `Nc1ccc(Nc2cc(O)c3ncccc3c2)cc1`, the activity, negative = inhibition result was “inactive”. For `CC1CC(C)CN(CCCNC(=O)Cn2ncc3c([nH]c4ccccc43)c2=O)C1` (stereo unspecified), the activity, negative = inhibition entry was “inactive”.

On to `CCOc1ccc(Br)cc1S(=O)(=O)Nc1ccc(S(=O)(=O)Nc2cc(C)on2)cc1`, for which the activity, negative = inhibition entry is “inactive”.

Take `Cc1ccc(NC(=O)N2CCSc3ccccc32)cc1`: the activity, negative = inhibition result is “inactive”. Then `CCCOc1cccc(C(=O)Nc2ccccc2C(=O)N2CCN(C)CC2)c1`, with “inactive”; and `CN(c1ccc(OCC(=O)OCC(=O)Nc2cccc([N+](=O)[O-])c2)cc1)S(=O)(=O)c1ccc(F)cc1`, with “inactive”. To `Cc1ccc(NS(=O)(=O)c2ccc3c(c2)NC(=O)CO3)cc1` belongs “inactive”; to `O=S1(=O)N=C(N(CCO)/N=C/c2ccccc2F)c2ccccc21`, “inactive”; to `O=C(CCc1ccc(S(=O)(=O)N2CCOCC2)cc1)Nc1ccc2ccccc2c1`, “inactive”. As for `CCn1cc(CN2CCC(n3nccc3NC(=O)CCCc3ccccc3)CC2)c(C)n1`, the activity, negative = inhibition entry is “inactive”. Then `COC(C)(C)[C@]12CC(O)(C(C)C)ON1[C@H]1CCCCC1N2O` (stereo partly specified), with “inactive”; and `O=C1CCC([N+](=O)[O-])C(c2ccccc2Br)N1` (stereo unspecified), with “inactive”. To `CC[C@@]1(C(=O)OC)N[C@H](CN(C)C(C)=O)[C@@H]2C(=O)N(C)C(=O)[C@@H]21` belongs “inactive”.

With `NC(=O)Cn1nc([N+](=O)[O-])nc1Oc1ccc(Br)cc1`, the activity, negative = inhibition result was “inactive”. To `Cc1ccc(CNC(=O)CCS(=O)(=O)c2ccc3c(c2)CC(C)N3C(=O)C2CC2)o1` (stereo unspecified) belongs “inactive”; to `CC(C)c1nnc(NC(=O)C2CC(=O)N(CCc3ccc(F)cc3)C2)s1` (stereo unspecified), “inactive”; to `O=C(CN(C(=O)c1csnn1)c1cccc(F)c1)NCc1ccc(F)cc1`, “inactive”. Then `COc1ccc(S(=O)(=O)N2CCN(C(=O)N(C)C)C2C)cc1` (stereo unspecified), with “inactive”; and `O=C(CSc1nnc(SCc2ccc(F)cc2)s1)Nc1ccc(C(=O)O)cc1`, with “inactive”; and `CCN(CC)Cc1c(C(=O)N/N=C/c2cccc(OCc3ccc(F)cc3)c2)nnn1-c1nonc1N`, with “inactive”. Then `Cc1cc(C)nc(SC2CCCCC2NS(=O)(=O)c2ccc(Cl)cc2)n1` (stereo unspecified), with “inactive”; and `CC1=CCC2C(=O)N(c3cccc(C(=O)NC(C)c4ccccc4)c3)C(=O)C2C1` (stereo unspecified), with “inactive”; and `O=C(CCc1nnc2ccc(NCCCN3CCCC3=O)nn12)NCc1ccccc1Cl`, with “inactive”.

For `S=c1[nH]ccn1-c1ccc(Cl)cc1`, the activity, negative = inhibition result is “inactive”. In the case of `CN(C)N(C)C(=O)C(O)(c1ccccc1)c1ccccc1`, the activity, negative = inhibition entry is “inactive”. To `CC(C)C(NC(=O)c1c(F)cccc1F)C(=O)NNC(=O)c1ccccc1` (stereo unspecified) belongs “inactive”; to `CC(C)CCNC(=O)CCNS(=O)(=O)c1ccc(Cl)cc1`, “inactive”. On to `CCOc1ncccc1C(=O)NNC(=O)c1cccc(S(=O)(=O)Nc2ccccc2OC)c1`, for which the activity, negative = inhibition entry is “inactive”.

Regarding `COc1ccc(N2CCN(C(=O)CN3C(=O)COc4ccccc43)CC2)cc1`, the activity, negative = inhibition result was “inactive”. For the compound `COc1ccc(C(=O)N(CCN2CCOCC2)CC(=O)NC2CCCC2)cc1OC`, the activity, negative = inhibition entry is “inactive”. On to `COC(=O)[C@H](Cc1ccccc1)NC(=O)[C@@H]1C[C@H]1[C@@H](NC(=O)OCc1ccccc1)c1ccccc1`, for which the activity, negative = inhibition result is “inactive”. To `COC(=O)c1ccccc1NC(=O)CSc1n[nH]c(-c2ccncc2)n1` belongs “inactive”. As for `O=C(CCC(=O)OCc1cccc(C(=O)Oc2ccccc2)c1)Nc1cccc2ccccc12`, the activity, negative = inhibition result is “inactive”. To `COc1ccc2c(C)cc3nnnn3c2c1` belongs “inactive”; to `O=C(CN1CCN(S(=O)(=O)c2ccc3ccccc3c2)CC1)NC(=O)NC1CCCCC1`, “inactive”; to `CN(C)S(=O)(=O)c1ccc(C(=O)NCCN=C2NS(=O)(=O)c3ccccc32)cc1`, “inactive”. Then `CC(=O)NCCC(=O)Nc1cc(S(=O)(=O)N2CCCCC2)ccc1Oc1cccc(C)c1`, with “inactive”. In the case of `O=C(NCc1ccco1)C1CCCN1S(=O)(=O)c1ccccc1C(F)(F)F` (stereo unspecified), the activity, negative = inhibition entry was “inactive”. Take `CN(CC(=O)Nc1c(Cl)cccc1Cl)C(=O)CC1OC(=O)c2ccccc21` (stereo unspecified): the activity, negative = inhibition entry is “inactive”.

`O=C(NC(Cc1c[nH]c2ccccc12)C(=O)O)/C(=C/c1ccco1)NC(=O)c1ccccc1` (stereo unspecified): the activity, negative = inhibition result was “inactive”. Take `N#CC1=C(N)N(c2ccc(F)cc2)C(=O)C1`: the activity, negative = inhibition result was “inactive”. `O=C(NCc1cccnc1)c1ccc(CS(=O)(=O)c2ccc(Br)cc2)o1`: the activity, negative = inhibition result was “inactive”.

`CCC1(C)CC(=O)NC1=O` (stereo unspecified): the activity, negative = inhibition entry was “inactive”. On to `O=C(Nc1ccc(OCC(=O)N2CCOCC2)cc1)c1cc(F)c(F)cc1Cl`, for which the activity, negative = inhibition entry is “inactive”.

Turning to `CC(C)=CCN1CCN(Cc2ccc(Oc3ncccn3)cc2)CC1CCO` (stereo unspecified), the activity, negative = inhibition result is “inactive”. To `CCS(=O)(=O)c1ccc(-c2cccc(NC(=O)c3ccc(Br)o3)c2)nn1` belongs “inactive”; to `COC(=O)N1CN(C(=O)OC)CN(C(=O)OC)C1`, “inactive”; to `CC1CCN(S(=O)(=O)c2ccc3[nH]c(=O)ccc3c2)CC1`, “inactive”. To `O=C(Nc1cc(S(=O)(=O)N2CCOCC2)ccc1OCC(F)(F)F)c1ccc(N2CCCC2=O)cc1` belongs “inactive”; to `CCOc1cc(/C=N/Nc2cc(C)nc3ccc(C)cc23)ccc1O`, “inactive”; to `CC(C)CN(C(=O)CN1CCN(S(=O)(=O)c2ccccc2)CC1)c1c(N)n(CC(C)C)c(=O)[nH]c1=O`, “inactive”. Then `O=C(O)c1cc(S(=O)(=O)Nc2ccc3cn[nH]c3c2)ccc1Br`, with “inactive”.

For `COc1ccc(COC(=O)c2ccc(Cl)c(S(=O)(=O)N3CCOCC3)c2)cc1F`, the activity, negative = inhibition result is “inactive”. For the compound `NC(=O)C1CCCN(CC(=O)N2CCN(c3ccccc3)CC2)C1` (stereo unspecified), the activity, negative = inhibition result was “inactive”. To `CC(=O)N1CCN(c2ccccc2NC(=S)NC(=O)c2cc3ccccc3o2)CC1` belongs “inactive”; to `CN(Cc1nc2ccc(F)cc2[nH]1)Cc1nc(CC2CC2)no1`, “inactive”; to `O=C(O)C1CCC(CNS(=O)(=O)c2ccc(Br)cc2)CC1` (stereo unspecified), “inactive”. Then `CCN(CC)C(=O)Oc1ccc(Br)cc1C(=O)Nc1ccc(F)c(Cl)c1`, with “inactive”; and `CCOC(=O)c1c(CNCc2ccccc2F)c2sc(C)cc2n1C`, with “inactive”; and `O=C(c1ccc(Cl)cc1)N1N=C(c2ccccn2)CC1(O)C(F)(F)F` (stereo unspecified), with “inactive”. On to `CCN(CC(=O)NC1CCS(=O)(=O)C1)S(=O)(=O)c1ccccc1` (stereo unspecified), for which the activity, negative = inhibition result was “inactive”. Take `CCNc1nc(Oc2ccc(C(=O)OC)cc2)nc(N2CCOCC2)n1`: the activity, negative = inhibition result was “inactive”. Then `COc1cccc2cc(-c3cc(=O)oc4cc(C)c(O)cc34)oc12`, with “inactive”; and `CCCCOC(=O)Nc1nccs1`, with “inactive”. To `CCOc1ccc(C(=O)CCC(=O)Nc2ccncc2)cc1` belongs “inactive”. Take `COc1ccc(NS(=O)(=O)c2cc(NC(=O)COc3ccccc3F)ccc2OC)cc1`: the activity, negative = inhibition entry is “inactive”. To `CC(=O)c1c(N2CCOCC2)nc(=S)n(Cc2ccccc2)c1C` belongs “inactive”. To `C[C@@H](CN1CCC[C@H]1CN1C(N)=NC[C@@H]1Cc1ccccc1)N1C[C@@H](Cc2ccccc2)N(CCCC2CCCC2)C1=N` belongs “inactive”; to `Cc1csc(=O)n1CC(=O)OCC(=O)N(CC(C)C)c1c(N)n(Cc2ccccc2)c(=O)[nH]c1=O`, “inactive”; to `CC1(C)CC(O)C(CCC(O)c2ccccc2)C(C)(C)N1` (stereo unspecified), “inactive”. To `COc1ccc(S(=O)(=O)N2CCCC(C(=O)NCCCn3ccnc3)C2)cc1OC` (stereo unspecified) belongs “inactive”; to `Cc1ccc(S(=O)(=O)N(CC(=O)N/N=C/c2ccc(F)cc2)c2cccc3cccnc23)cc1`, “inactive”; to `O=C(CS(=O)(=O)c1ccc(C(F)(F)F)cn1)NNC(=O)c1ccccc1`, “inactive”.

With `COc1ccc(C(=O)N2CCCN(C)CC2)c(OC)c1`, the activity, negative = inhibition result is “inactive”. To `O=C(C[C@H]1C/C=C\C[C@@H](NC(=O)OCC2c3ccccc3-c3ccccc32)C(=O)O[C@@H](c2ccccc2)CNC1=O)N[C@H](CO)Cc1ccccc1` belongs “inactive”; to `O=C(O)c1cscn1`, “inactive”. To `CCCCNS(=O)(=O)c1ccc(S(=O)(=O)n2cnc3ccccc32)cc1` belongs “inactive”; to `Cc1ccc2c(Cl)c(C(=O)NCCCn3ccnc3)sc2c1`, “inactive”. Consider `O=c1ccc2cc(S(=O)(=O)N3CCN(c4ccccc4)CC3)ccc2o1`, for which the activity, negative = inhibition entry was “inactive”. Turning to `Cc1cc(C(=O)Nc2ccc(C)c(S(=O)(=O)N3CCOCC3)c2)c2ccccc2n1`, the activity, negative = inhibition entry was “inactive”. For `COc1ccc(C2OC(=O)CC2C(=O)NC(C)C)cc1` (stereo unspecified), the activity, negative = inhibition result is “inactive”.

For the compound `COc1ccc(C(C(=O)NC2CCCC2)N(CCCO)C(=O)Cn2nnc(-c3ccc(C)o3)n2)cc1` (stereo unspecified), the activity, negative = inhibition result was “inactive”.

As to `Cc1ccc(S(=O)(=O)N(C)C)cc1NC(=O)c1ccccc1Br`, the activity, negative = inhibition result was “inactive”. Then `Cc1cc(SCC(=O)NCCN2C(=O)CSC2=O)nc2ccccc12`, with “inactive”; and `COc1ccc(C(=O)CCc2ccccc2O)c(OC)c1`, with “inactive”. Then `Cc1ccc(O)c(-c2cc(C(=O)Nc3c(C)n(C)n(-c4ccccc4)c3=O)[nH]n2)c1`, with “inactive”; and `COc1ccc2[nH]c(C)c(CCN(Cc3cccs3)C(=S)Nc3ccccc3OC)c2c1`, with “inactive”; and `CCOC(=O)c1ccc2c(c1)nc(SCC(=O)NC(C)C)n2CC`, with “inactive”.

`COc1ccc(Cl)cc1NC(=O)CCS(=O)(=O)c1ccc(Br)cc1`: the activity, negative = inhibition entry was “inactive”. Then `COc1ccc(-c2nc(CS(=O)(=O)CC(=O)NCc3cccc(Br)c3)c(C)o2)cc1`, with “inactive”; and `O=C1COc2ccc(C(=O)COC(=O)C3CC(O)CN3S(=O)(=O)c3ccc(Cl)cc3)cc2N1` (stereo unspecified), with “inactive”; and `NS(=O)(=O)c1ccc(CCNS(=O)(=O)c2cccc3cccnc23)cc1`, with “inactive”. As for `COc1ccc(NC(=O)C/C(C)=N/NC(=O)c2cnccn2)cc1Cl`, the activity, negative = inhibition entry was “inactive”.

As for `COC(=O)c1sc(NC(=O)COC(=O)C2CCC2)c(C(=O)OC)c1C`, the activity, negative = inhibition result was “inactive”.
